Shown are actives, neighbours in structure and some others; about 4.6% of the full set was active somewhere.
tim10-1 inh – tim10-1 yeast growth inhibition. inhibition, % at 20 µM. 2.2% of 330,000 active. S. cerevisiae tim10-1 ts strain growth, BacTiter-Glo, 24 h;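 active means inhibition of at least 40%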;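 further: mutant grown at 25 °C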
PfHsp90 set2 – growth inhibition of yeast expressing Plasmodium Hsp90; S. cerevisiae expressing PfHsp90, BacTiter-Glo ATP, 48 h; yeast lacking PDR1 and PDR3 efflux regulators; inhibition, % at 9.4 µM; 0.32% of 310,000 active;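 active means every replicate shows inhibition above about 80%, whatever the replicate mean, limit read from the data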
SKKanGAS inh – blocks kanamycin growth of S. pyogenes SKKanGAS strain; BacTiter-Glo, 6 h; inhibition, % at 7.5 µM; 1.3% of 300,000 active; AID 1662;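 active means mean replicate score, as percent of positive control median, at least 50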;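 further: strain carries kanamycin resistance gene driven by streptokinase promoter and grows in 40 µg/ml kanamycin; loss of luminescence reflects streptokinase promoter inhibition or plain growth inhibition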
V-ATPase pH – regulators of yeast V-ATPase proton transport; S. cerevisiae, pHLuorin cytosolic pH fluorescence; response, % at 10 µM; 0.37% of 350,000 active; AID 504577; in the data active means response mostly above about 7.3%, no sharp cut-off; inactive means mostly below about 5.4%; further: actives read high
TIM10 inh – TIM10 yeast growth inhibition; S. cerevisiae TIM10 strain growth, BacTiter-Glo luminescence, 24 h; AID 463195; inhibition, % at 10 µM; 1.4% of 330,000 active;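 active means inhibition of 40% or more at the single tested concentration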;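 further: wild-type TIM10 isogenic control strain grown at permissive 25 °C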
tim23-1 inh – tim23-1 yeast growth inhibition | S. cerevisiae tim23-1 growth, BacTiter-Glo luminescence, 24 h | inhibition, % at 20 µM | 1.3% of 330,000 active;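 active means growth inhibition of the mutant yeast at or above 50%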;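 further: temperature-sensitive mutant grown at 25 °C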
tim10-1 confirm – tim10-1 yeast growth inhibition, confirmed; shares compounds with tim10-1 inh; S. cerevisiae tim10-1 ts strain growth, BacTiter-Glo, 24 h; inhibition, % at 20 µM; 56% of 7,400 active; AID 463213;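 active means inhibition of yeast growth at or above a set limit in either of two repeat tests at 20 µM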;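 further: tim10-1 mutant grown at permissive 25 °C to find synthetic lethal compounds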
Of the large screens only hits and unclear results are named; the others gave an inactive call (follow-up assays come after a bar, where shown).

CCCCn1c(N)c(N(C(=O)CSc2nncn2-c2ccccc2)C2CCCC2)c(=O)[nH]c1=O	none (no result: tim10-1 inh, SKKanGAS inh, TIM10 inh, tim23-1 inh)
CC(/C=N/Nc1ncc(C)c(=O)[nH]1)=C\c1ccccc1	tim10-1 inh 41 | tim10-1 confirm inactive
CCOC(=O)C1CCCc2c1[nH]c1ccc(Cl)cc21 (stereo not drawn)	tim10-1 inh 42.9 | tim10-1 confirm 31.7
NNc1nc(Nc2ccccc2)nc(Nc2ccccc2)n1	tim10-1 inh 51, SKKanGAS inh 52 | tim10-1 confirm 42
O=S(=O)(c1ccc(S(=O)(=O)N2CCC(O)CC2)cc1)N1CCCC1	none
O=C(CSc1nnc(-c2ccc(F)cc2)o1)Nc1ccccc1N1CCOCC1	tim10-1 inh 40.0 | tim10-1 confirm inactive
CC(C)c1ccc(NC(=O)CCCN2C(=S)NC(C)(C)CC2C)cc1 (stereo not drawn)	tim10-1 inh 43 (no result: PfHsp90 set2) | tim10-1 confirm inactive
COCCCNC(=O)c1c(N)n(/N=C/c2cccs2)c2nc3ccccc3nc12	tim10-1 inh 41.5 | tim10-1 confirm inactive
CC(O)/C=C/c1ccc2ccccc2n1 (stereo not drawn)	tim10-1 inh 49 | tim10-1 confirm 35
COCCN(Cc1nc2ccccc2c(=O)[nH]1)C(=O)COc1cccc(C(C)=O)c1	none (no result: PfHsp90 set2, SKKanGAS inh)
CC(C)c1ccc2nc(SCC(=O)NCC3CCCO3)c(C#N)cc2c1 (stereo not drawn)	none
O=C(Nc1ccccc1N1CCCCC1)c1ccc(-c2cccc(Cl)c2)o1	none
O=[N+]([O-])c1ccc(N2CCc3ccccc3C2)cc1	tim10-1 inh 55 | tim10-1 confirm 43
CC1=NN(c2ccc(Cl)cc2)C(=O)C1	tim10-1 inh 47 | tim10-1 confirm inactive
Nc1c([N+](=O)[O-])cnnc1-c1ccccc1	none
O=C(CNc1cccc2ccccc12)N/N=C/c1ccc(OC(=O)/C=C/c2ccco2)cc1	none (no result: tim10-1 inh, TIM10 inh, tim23-1 inh)
Cc1ccc(-c2c(C)n([O-])c3c([n+]2=O)CCCCC3)cc1	none
CC1(C)CC(=O)C2=C(C1)OC1=C(C(=O)CC(C)(C)C1)C2c1ccc(O)c([N+](=O)[O-])c1	none
C[C@H](NC(=O)c1ccccc1)C(=O)OCC(=O)Nc1ccc(Cl)cn1	none (no result: tim10-1 inh, PfHsp90 set2, SKKanGAS inh, TIM10 inh, tim23-1 inh)
Cc1nn(CC(=O)NCCCN2CCN(Cc3ccccc3)CC2)c(=O)c2cc(-c3ccccc3)nn12	none
COc1ccc(-n2c(C)nc3c(cnn3-c3ccc(Cl)cc3)c2=O)cc1	tim10-1 inh 41 | tim10-1 confirm inactive
CCOC(=O)/C(C#N)=C/c1ccc(OC)c(OC)c1	none
CN(C(=O)CC1C(=O)NCCN1Cc1cccc(C(F)(F)F)c1)C1CCOCC1 (stereo not drawn)	none
CCCC(=O)NC(c1ccco1)c1cc(Cl)c2cccnc2c1O (stereo not drawn)	tim10-1 inh 50, PfHsp90 set2 105, SKKanGAS inh 71 | tim10-1 confirm inactive
O=C(c1ccc([N+](=O)[O-])s1)N1CCc2ccccc21	none
CCOc1ccc2ccccc2c1C(=O)N[C@@H]1C(=O)N2[C@@H]1SC(C)(C)[C@@H]2C(=O)O	none
Cc1cccc(CCNC(=O)c2cccc3c2C(=O)N(C2CCCCC2)C3)c1	tim10-1 inh 52 | tim10-1 confirm inactive
Cc1ccc(OCC(=O)NNC(=S)NC(=O)C2CCCCC2)c(C)c1	tim10-1 inh 47.1, SKKanGAS inh 90.2 | tim10-1 confirm inactive
COc1ccc(C(NC(C)=O)c2cc(Cl)c3cccnc3c2O)cc1OC (stereo not drawn)	tim10-1 inh 40, SKKanGAS inh 55 | tim10-1 confirm inactive
CCc1ccccc1NC(=O)CCc1c(C)nn(-c2ccc(N3CCOCC3)nn2)c1C	tim10-1 inh 62 | tim10-1 confirm inactive
Cn1c(N2CCN(C(c3ccccc3)c3ccccc3)CC2)nc2c1c(=O)[nH]c(=O)n2C	none
O=[N+]([O-])CC(c1ccccc1)P(=O)(c1ccccc1)c1ccccc1 (stereo not drawn)	tim10-1 inh 41 | tim10-1 confirm inactive
COc1cccc(/C=C2\N=C(C3CCCCC3)OC2=O)c1OC	tim10-1 inh 47 (no result: PfHsp90 set2) | tim10-1 confirm 33
CN1CCCC(CC2Oc3ccccc3Sc3ccccc32)C1 (stereo not drawn)	tim10-1 inh 40 | tim10-1 confirm inactive
COc1ccc(N/N=C(/C#N)S(=O)(=O)c2nsc(C)c2C#N)cc1	none
Cc1cc2ccccn2c1C(=O)c1cccc([N+](=O)[O-])c1	none

Screening results deposited in PubChem BioAssay by several laboratories.
